# The supplement of paper PMC6555819
# Tests used:
# Assay in all cases: PBM binding z-score (relative to random genomic background probes); higher = stronger binding; sequences stand for … in GC…GCGATTGACAGCGTAGAATGAAGG
# [1] = test system: PPARg:RXRa DBDmut IVT, anti-RXR (DBD mutation: RXRa K156A/R161A, NR concentration 270 nM, RXRa partner concentration 90 nM)
# In short: (§1)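 On custom Agilent 4×180K arrays, double-stranded probes with 34-nt variable regions carried direct-repeat seeds, single-nucleotide variants, half-site ablations or random human genomic background. Ligand-free nuclear receptor dimers were applied for 1 h, and binding was read with antibodies against each partner (one per run). Binding z-scores come from regression-normalized fluorescence, with the random background probes as reference.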
# [2] = test system: PPARg:RXRa IVT, anti-PPARg (NR concentration 270 nM, RXRa partner concentration 90 nM)
# In short: as §1
# [3] = test system: PPARg DBDmut:RXRa IVT, anti-PPARg (DBD mutation: PPARg1 K132A/R137A, NR concentration 270 nM, RXRa partner concentration 90 nM)
# In short: as §1
# [4] = test system: PPARg DBDmut IVT, anti-PPARg (DBD mutation: PPARg1 K132A/R137A, NR concentration 270 nM)
# In short: as §1
# [5] = test system: PPARg homodimer (NR concentration 180 nM)
# In short: as §1
# [6] = test system: PXR:RXRa (NR concentration 270 nM, RXRa partner concentration 90 nM)
# In short: as §1
# [7] = test system: PXR homodimer (NR concentration 270 nM)
# In short: as §1
# [8] = test system: RARa:RXR (NR concentration 270 nM, RXRa partner concentration 90 nM)
# In short: as §1
# [9] = test system: RARa homodimer (NR concentration 270 nM)
# In short: as §1
# [10] = test system: RARb:RXRa (NR concentration 270 nM, RXRa partner concentration 90 nM)
# In short: as §1
# [11] = test system: RARb homodimer (NR concentration 270 nM)
# In short: as §1
# [12] = test system: RARg:RXRa (NR concentration 270 nM, RXRa partner concentration 90 nM)
# In short: as §1
# [13] = test system: RARg homodimer (NR concentration 270 nM)
# In short: as §1
# [14] = test system: RXRa DBDmut IVT, anti-RXR (DBD mutation: RXRa K156A/R161A, NR concentration 90 nM)
# In short: as §1
# [15] = test system: RXRa homodimer (NR concentration 180 nM)
# In short: as §1
# [16] = test system: THRa:RXRa (NR concentration 90 nM, RXRa partner concentration 90 nM)
# In short: as §1
# [17] = test system: THRa homodimer (NR concentration 90 nM)
# In short: as §1
# [18] = test system: VDR:RXRa (NR concentration 270 nM, RXRa partner concentration 90 nM)
# In short: as §1
# [19] = test system: VDR homodimer (NR concentration 270 nM)
# In short: as §1
Sequence,PBM binding z-score [1],PBM binding z-score [2],PBM binding z-score [3],PBM binding z-score [4],PBM binding z-score [5],PBM binding z-score [6],PBM binding z-score [7],PBM binding z-score [8],PBM binding z-score [9],PBM binding z-score [10],PBM binding z-score [11],PBM binding z-score [12],PBM binding z-score [13],PBM binding z-score [14],PBM binding z-score [15],PBM binding z-score [16],PBM binding z-score [17],PBM binding z-score [18],PBM binding z-score [19]
AAACCAAGGTGATCGTGAGGTCGTTGATACTAAC,0.846,1.19,0.252,0.247,0.649,3.05,1.5,2.16,-0.27,1.24,1.41,2.02,0.373,0.896,1.55,3.5,2.46,3.21,2.81
ACTATTAGTTGACTTAGGGGAACCGATACGACGC,1.27,0.41,1.51,1.41,0.783,0.271,0.621,0.648,1.36,0.217,0.325,0.568,0.663,1.15,0.583,1.11,0.616,0.378,0.357
GCTTGTAGATCACGGTTAAGAAAGACTAAGCTAA,2.32,1.04,-0.32,-0.283,0.0431,-0.49,-0.193,-0.247,0.0308,-0.178,-0.369,-0.304,-0.36,0.053,-0.526,-0.523,-1.01,-0.34,-0.582
AGAACGAGGACACGCTGAGTTGATAGCAGAGTAG,1.51,1.16,-0.315,0.431,0.209,-0.361,0.196,-0.397,-0.0719,1.4,0.357,0.807,1.74,0.835,-0.00543,3.15,2.29,0.161,1.14
CATACAGGGTCAGCTAGGCCAGAGTAGGGACGGC,1.4,2.5,0.615,1.03,1.25,1.89,-0.17,2.74,0.0717,4.31,3.14,4.44,4.26,1.44,4.42,3.1,0.753,3.8,1.32
GCGCCTGGGGCAAAGCAGGTTACCATAAGGTTGG,0.355,-0.0318,-1.1,-1.44,-0.5,0.277,-0.671,0.359,-0.592,1.02,0.951,0.319,0.493,-0.424,0.237,2.96,-0.193,-0.092,-0.387
GCAGACAGGTGAAACGCAGGTAACTAAGGGTGGC,0.562,0.741,-0.406,-0.735,-0.84,-0.388,-0.493,0.156,-0.657,0.531,0.042,0.719,0.208,-0.64,0.593,1.15,-0.719,-0.407,-0.867
GCTAGCAGGCCATTTGGGTCACACAATGACGGGC,2,2.63,-0.238,-0.979,0.139,0.906,0.00293,1.05,-0.205,1.61,1.93,1.23,1.48,-0.0753,1.2,2.03,0.818,1.24,0.18
GGAACTAGGGCAAGTTGATAGCAGAGTTTGATGG,7.19,6.86,0.964,0.266,0.42,0.0404,0.803,-0.0697,-0.11,1.69,1.11,0.675,1.21,1.07,0.0337,0.0165,-0.214,-0.183,0.251
TCTGCTAGGTCAACGATCGTCAGCTAATCTGCTA,4.39,4.24,-0.071,-0.625,0.478,0.836,-0.972,1.79,-1.13,3.96,2.88,4.06,4.96,0.835,2.44,2.6,0.335,1.03,-0.498
GCGACTGGGGCATCACCAGGTTACCATAACTTAA,3.65,3.39,-0.477,-0.785,0.0676,0.244,-0.357,0.695,-0.656,0.96,0.954,0.961,0.521,-0.237,0.427,1.92,0.551,-0.162,-0.267
TGTTGTAGATCAAAGGTTAAGAAAGCCGAAGCCT,-0.0218,3.76,0.531,0.517,1.54,2.04,0.18,2.87,0.902,1.89,1.46,2.08,1.36,-0.391,2.85,1.34,-0.597,1.44,-0.249
AATACAGGGTCACTAGGGCAGAGTAGGTACGAAT,4.88,6.25,2.07,2.29,3.08,3.51,1.1,4.65,1.32,4.27,3.68,5.3,5.01,2.74,5.8,3.45,1.6,4.5,2.98
CGAACTAGGTCATCCAGGACAGTGATTACATTGA,8.17,8.1,1.9,1.24,1.15,1.95,1.25,2.17,0.703,3.98,1.77,4.03,5.13,2.49,3.37,3.68,2.14,4.57,2.32
CCTACTGGGCCAAGGTGATTGATCAGTCAAAGCA,3.98,3.6,-0.461,-1.01,-0.0957,-0.771,-0.714,-0.606,-1.01,0.182,-0.085,-0.199,-0.0733,-1.43,-0.57,0.355,-0.015,-0.746,-0.782
GCTATTAGTTGAAAGGGCGACCGAATGATTCTCG,0.652,-0.0504,-0.223,-0.65,0.251,-0.1,-0.523,0.097,-0.0879,0.699,0.767,0.148,0.219,0.775,0.22,-0.155,-0.468,-0.17,0.16
TCTTGTAGATCAATAGAGGTTAAGATAGTGCGCT,1.55,0.959,0.251,0.77,0.455,2.26,-0.0224,2.09,0.236,0.832,1.21,0.947,0.501,0.749,1.75,2.51,-0.429,1.65,0.0861
TCATATAGGTAAACACGTGAAAGTCCGTAAGTTA,4.07,2.96,0.9,1.04,0.24,0.722,0.241,0.769,1.1,0.364,0.112,0.245,0.371,1.31,0.661,0.0438,0.238,0.885,0.164
GCTAGCAGGCCATTTGGGTCACTCCATGACGGGC,1.48,1.98,-0.282,-0.961,-0.247,0.113,-0.146,0.126,-0.604,1.39,1.6,0.733,1.19,0.0531,0.716,1.61,0.324,0.513,0.419
GGAACGAGGGCAAGTAGATAGCAGAGTTTGATGG,3.61,2.59,-0.498,-0.505,-0.0596,0.344,0.589,0.247,-0.258,2.46,1.26,1.3,1.91,1.7,0.888,0.882,-0.115,0.536,1.29
ATCGAAAGGTCGAGGTGAGTATCGAGAAAGGGAA,0.319,2.07,0.156,0.836,1.5,2.44,0.217,3.52,0.474,4.2,2.53,4.33,4.51,0.532,4.17,2.65,0.543,2.57,0.173
CGAACTAGGTCATTGACCGGACAGTGAATAGTAA,8.08,8.12,0.655,0.319,0.696,1.2,-0.102,1.93,0.169,3.61,2.74,4.42,4.59,2.25,2.82,2.57,0.878,1.96,1.18
ATCGAAAGGTCGACGAGGTGAGTTTACACCGTTT,0.636,2,1.01,0.288,1.24,3.35,0.675,3.27,0.024,3.9,3.04,4.11,3.94,1.48,4.05,3.8,0.782,5.25,2.35
ACTTACTGGTCAACGAGGTTATAGCACGCGTATA,1.29,1.65,1.75,1.91,1.38,1.89,0.901,2.03,1.23,2.09,1.88,1.72,1.94,1.16,1.85,2.26,1.22,,1.71
ACTTTTAGTTGACTTAGGGCAACCGATACGACGC,0.679,0.936,1.38,1.82,0.639,0.436,0.106,0.954,0.984,1.23,1.37,1.1,1.22,1.12,0.756,1.64,0.763,0.839,0.282
GCATATAGGTAATACAAGGTGAAAGACCGATTGT,3.84,3.44,0.445,0.718,0.0891,0.523,-0.102,1.49,0.624,0.568,0.665,0.88,0.835,0.075,0.929,4.12,0.583,0.319,-0.0342
CCTCAGAGGACAACAGGAGGTCAGAGCTGCCAGA,0.559,0.422,-0.428,-1.85,1.69,2.04,0.295,2.24,0.569,3.46,3.94,4.09,4.83,1.36,2.06,2.79,0.791,2.34,1.29
CCGGCTGGGGCAGAAAGGTTACCATACCATCCGG,-0.851,-0.138,-1.63,-1.34,0.44,0.704,-0.199,1.52,-0.576,1.85,2.18,1.68,1.35,-1.28,1.74,0.969,-0.459,0.63,-0.229
TCGAGTAGGTTAGGGCCATTCAGAATGGCGTCGA,1.63,0.942,-0.334,0.0284,-0.315,0.054,-0.626,-0.18,-0.395,0.699,0.309,-0.0137,0.11,-0.0874,0.299,0.672,-0.173,-0.353,-0.211
GCTATTAGTTGAAAGGTCAACCGAATGATTCTCG,1.5,3.85,0.539,0.804,3.47,5.54,1.29,6.55,1.86,4.97,5.01,6.07,5.57,1.88,7.11,3.83,1.41,4.71,2.06
